Growth data for ten molecules are collected here from PubChem BioAssay (NCI).

Among the test systems are OVCAR-5 ovarian; OVCAR-4 ovarian; IGROV1 ovarian; NCI/ADR-RES ovarian; BT-549 breast; MDA-MB-435 melanoma; HCT-116 colon; HCC-2998 colon; RPMI-8226 leukemia; OVCAR-8 ovarian; SK-OV-3 ovarian; HS 578T breast; T-47D breast; SW-620 colon; MCF7 breast; KM12 colon; OVCAR-3 ovarian.
Holding throughout (test): NCI-60 one-dose screen, 48 h (100 = growth as untreated, 0 = no growth, -100 = all killed)
Holding throughout (conditions): 10 µM unless noted

This is part of a sample that, as a whole, favours compounds with a hit. Of some 83,000 tested, about 20% had one in any assay.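 In brief: 96-well plates, 48 h treatment, single concentration, percent growth endpoint.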 Values without a mark were called inactive. Active and inactive are the calls of the source. How the source made its calls: active means growth percent below 10; inactive means the rest.

On to `C=C1CCC2C3(C)COC(c4ccccc4)OC3CCC2(C)C1C/C=C1/C(=O)OCC1O` (stereo not given), for which the growth in the assay on OVCAR-5 ovarian was 117%; with OVCAR-4 ovarian it was 66.6%; with IGROV1 ovarian it was 59.2%; in the assay on NCI/ADR-RES ovarian, 51.5%; in the assay with BT-549 breast, 56.5%; with MDA-MB-435 melanoma, 72.8%. In addition, the growth in the assay on HCT-116 colon is 38.6%; with HCC-2998 colon it was 94.1%.
As for `NNC(=O)CNc1ccc2ccccc2c1`, the growth is 113% in the assay on RPMI-8226 leukemia; 108% with OVCAR-8 ovarian; 108% in the assay with OVCAR-4 ovarian; 106% with SK-OV-3 ovarian; -27.9% (active) in the assay on IGROV1 ovarian; 93.3% with HS 578T breast. The growth in the assay with NCI/ADR-RES ovarian is 113%; with T-47D breast, 108%; with BT-549 breast, 93.4%; with MDA-MB-435 melanoma, 111%; in the assay with SW-620 colon, 99.8%; in the assay on MCF7 breast, 102%. Moreover, the figures for the growth in the assay on HCT-116 colon, with HCC-2998 colon and with KM12 colon were 107%, 140% and 97.2%, respectively.
As for `COC1=C(OC)C(=O)c2ccccc2C1=O`, the growth in the assay on RPMI-8226 leukemia is 97.5%; in the assay with OVCAR-8 ovarian, 93.3%; in the assay on OVCAR-4 ovarian, 74.9%; in the assay with SK-OV-3 ovarian, 111%; with IGROV1 ovarian, 104%; in the assay on OVCAR-3 ovarian, 87.8%. Further, the growth in the assay with NCI/ADR-RES ovarian is 94.3%; in the assay on T-47D breast it was 59.1%; with BT-549 breast, 101%; in the assay with MDA-MB-435 melanoma, 111%; in the assay with MCF7 breast, 86.3%; with HCT-116 colon, 96.2%. The growth in the assay on HCC-2998 colon was 94.5%; in the assay on KM12 colon it was 105%.
With `Cc1ccc(C(=O)Nc2ccc(CN3CCN(C)CC3)c(C(F)(F)F)c2)cc1C#Cc1cnc(N)c2ccc(F)cc12`, the growth in the assay on RPMI-8226 leukemia is -59.4% (active); with OVCAR-8 ovarian, -70.9% (active); in the assay on OVCAR-5 ovarian, -90.2% (active); in the assay on OVCAR-4 ovarian, -60.8% (active); in the assay on SK-OV-3 ovarian, 1.66% (active); in the assay on OVCAR-3 ovarian it was -83.3% (active). In addition, the growth with HS 578T breast was -30.2% (active); in the assay on NCI/ADR-RES ovarian, -52.4% (active); in the assay on BT-549 breast, -95.9% (active); in the assay on MDA-MB-435 melanoma it was -93.2% (active); in the assay with SW-620 colon it was -83.6% (active); in the assay on MCF7 breast, -79.7% (active). Also, the growth was -96.5% (active) in the assay on HCT-116 colon and -76.9% (active) in the assay with KM12 colon.
For `COC(=O)C1CC(=O)N(C(=O)Nc2ccc(Cl)cc2Cl)C1` (stereo not given), the growth is 98.9% in the assay with RPMI-8226 leukemia; 99.1% with OVCAR-8 ovarian; 101% in the assay with OVCAR-5 ovarian; 88.4% with SK-OV-3 ovarian; 107% with IGROV1 ovarian; 111% in the assay with OVCAR-3 ovarian. Moreover, the growth in the assay on HS 578T breast is 82.9%; in the assay with NCI/ADR-RES ovarian, 99.6%; in the assay on BT-549 breast it was 95.9%; in the assay on MDA-MB-435 melanoma, 107%; in the assay with SW-620 colon, 105%; in the assay with MCF7 breast, 87.6%. In addition, the values for the growth in the assay with HCT-116 colon, in the assay on HCC-2998 colon and with KM12 colon were 98.1%, 107% and 104%, respectively.
Turning to `CCN(CC)CCNc1ncnc2c1cnn2-c1ccc(Cl)cc1`, the growth in the assay on RPMI-8226 leukemia was 96.7%; with OVCAR-5 ovarian it was 89.6%; in the assay with OVCAR-4 ovarian it was 90.6%; in the assay on SK-OV-3 ovarian it was 99.7%; in the assay with OVCAR-3 ovarian, 63.1%; in the assay on HS 578T breast it was 77.5%. Moreover, the growth with NCI/ADR-RES ovarian is 91.4%; with T-47D breast it was 65%; in the assay with MDA-MB-435 melanoma it was -34.8% (active); in the assay on SW-620 colon, 63%; in the assay on MCF7 breast, 75%; with HCT-116 colon, 77.8%. The growth with HCC-2998 colon was 82.7%; in the assay on KM12 colon it was 67.5%.
For `Cc1ccc(S(=O)(=O)Nc2cccc(Cn3c(=O)[nH]c4ccc(Oc5ncccn5)cc4c3=O)c2)cc1`, the growth was 61.2% in the assay on RPMI-8226 leukemia; 90.8% with OVCAR-8 ovarian; 90.5% in the assay on OVCAR-4 ovarian; 81.2% in the assay with SK-OV-3 ovarian; 57.8% with IGROV1 ovarian; 38.9% in the assay with OVCAR-3 ovarian. Further, the growth was 89.3% with HS 578T breast; 93.3% in the assay on NCI/ADR-RES ovarian; 65.2% with BT-549 breast; -10.1% (active) in the assay on MDA-MB-435 melanoma; 64.8% with SW-620 colon; 32.5% in the assay on MCF7 breast. The growth with HCT-116 colon is 59%; with HCC-2998 colon it was 81.3%; with KM12 colon, 39.6%.
For `CSC1=Nc2c(c(C)c(-c3ccccc3)n2CCCCl)C2=NC(=O)CN12`, the growth in the assay with RPMI-8226 leukemia is 50.5%; in the assay with OVCAR-8 ovarian, 88.4%; in the assay with OVCAR-4 ovarian it was 75.5%; with SK-OV-3 ovarian, 87.5%; in the assay on IGROV1 ovarian it was 47.9%; with OVCAR-3 ovarian, 85.2%. Besides, the growth in the assay on HS 578T breast was 84.6%; in the assay with NCI/ADR-RES ovarian, 58%; in the assay on T-47D breast, 72.4%; in the assay on BT-549 breast, 61.2%; in the assay on MDA-MB-435 melanoma, -31.4% (active); in the assay with MCF7 breast it was 36.3%. Further, the values for the growth with HCT-116 colon, with HCC-2998 colon and in the assay on KM12 colon were 26.7%, 72.3% and 26.1%, respectively.
Turning to `CC(O)c1cc[cH-]c1.[Fe+2].c1cc[cH-]c1` (stereo not given), the growth was 102% in the assay on RPMI-8226 leukemia; 100% in the assay on OVCAR-8 ovarian; 114% in the assay on OVCAR-4 ovarian; 99.6% with SK-OV-3 ovarian; 106% with IGROV1 ovarian; 108% in the assay on OVCAR-3 ovarian. In addition, the growth is 104% in the assay with HS 578T breast; 102% in the assay with NCI/ADR-RES ovarian; 101% in the assay on T-47D breast; 95.5% in the assay on BT-549 breast; 104% with MDA-MB-435 melanoma; 103% in the assay on SW-620 colon. Further, the growth in the assay on MCF7 breast was 103%; in the assay on HCT-116 colon it was 94.1%; in the assay on HCC-2998 colon, 109%; with KM12 colon, 103%.
Turning to `COc1ccccc1Nc1nnc(COc2ccc(CNC(=O)CCCC/C=C/C(C)C)cc2OC)o1`, the growth was 70.7% in the assay on RPMI-8226 leukemia; 101% in the assay on OVCAR-8 ovarian; 101% in the assay on OVCAR-4 ovarian; 107% with SK-OV-3 ovarian; 97.8% in the assay on IGROV1 ovarian; 89.6% in the assay with OVCAR-3 ovarian. Also, the growth with NCI/ADR-RES ovarian was 89.8%; in the assay with T-47D breast it was 76.1%; in the assay on BT-549 breast it was 85.6%; in the assay on MDA-MB-435 melanoma it was 103%; with MCF7 breast, 87.1%; in the assay with HCT-116 colon, 86.8%. Besides, the growth in the assay on HCC-2998 colon was 105%; in the assay on KM12 colon, 95.5%.
